Compound activity (PubChem BioAssay)
Most compounds without a hit are left out; they make up all but 4.5% or so of the library.
Rce1 inhib – yeast Ras-converting enzyme inhibition; yeast membranes, quenched prenylated peptide cleavage fluorescence; calls only; actives 0.27% (n = 290,000);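 active means fall in fluorescence gain of 50% or more versus controls, with final raw signal at or below 3038400; inconclusive means same 50% fall but final raw signal above 3038400; inactive means fall in fluorescence gain under 50%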
Efflux pump mplx – antifungal efflux pump inhibition, Nile Red retention; S. cerevisiae Candida pump triplex; inhibition, % at 10 µM; actives 0.44% (n = 330,000);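 active means plate passing quality check with inhibition over a set limit, or well fluorescence over plate mean plus 4 SD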;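 further: Nile Red retained in pooled yeast measured as flow cytometry median fluorescence; higher means more Nile Red kept so more efflux inhibition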
ALR H2O2 inh – blocks human ALR sulfhydryl oxidase activity; P55789; purified ALR, DTT oxidation, H2O2 HRP-luminol luminescence; inhibition, % (no concentration beside the values); actives 3.8% (n = 290,000);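 active means mean replicate inhibition above about 79%, with every replicate also reaching it, limit read from the data; inconclusive means only one of the two criteria met; inactive means mean below limit and not every replicate reaching it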
Target sequence (P55789 whole entry, looked up): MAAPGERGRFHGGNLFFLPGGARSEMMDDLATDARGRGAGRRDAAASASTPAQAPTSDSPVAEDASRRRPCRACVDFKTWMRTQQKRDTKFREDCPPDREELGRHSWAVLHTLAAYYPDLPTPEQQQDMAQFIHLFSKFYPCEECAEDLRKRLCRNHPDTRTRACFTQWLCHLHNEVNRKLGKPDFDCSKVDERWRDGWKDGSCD
HDAC3 inh – human HDAC3 inhibition; recombinant HDAC3, fluorogenic peptide/trypsin coupled, fluorescence; inhibition, % at 8.3 µM; actives 0.15% (n = 320,000); in the data active means inhibition above about 26%, passing the limit was not always enough; inconclusive means no clear call, values can overlap the other calls
GRK2 inh – blocks RNA aptamer binding to human GRK2. P25098. bead flow cytometry, FAM-aptamer displacement from GRK2. inhibition of aptamer binding, % at 10 µM. actives 0.59% (n = 330,000);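 active means inhibition of aptamer binding above 40%, roughly 3 SD of noise, on plates passing a quality check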;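 further: median bead fluorescence of bound FAM aptamer so fluorescent compounds give negative values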
Rtt109 HAT inh – inhibitors of Candida albicans Rtt109/Vps75 histone acetyltransferase. Q5AAJ8. purified Rtt109/Vps75, ThioGlo CoA-SH fluorescence, 4 h. inhibition, % at 34.9 µM. actives 0.16% (n = 330,000);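 active means inhibition of at least 50% in every replicate; inconclusive means best replicate reaches 50% inhibition but some replicates fall short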
Target sequence (Q5AAJ8 whole entry, looked up): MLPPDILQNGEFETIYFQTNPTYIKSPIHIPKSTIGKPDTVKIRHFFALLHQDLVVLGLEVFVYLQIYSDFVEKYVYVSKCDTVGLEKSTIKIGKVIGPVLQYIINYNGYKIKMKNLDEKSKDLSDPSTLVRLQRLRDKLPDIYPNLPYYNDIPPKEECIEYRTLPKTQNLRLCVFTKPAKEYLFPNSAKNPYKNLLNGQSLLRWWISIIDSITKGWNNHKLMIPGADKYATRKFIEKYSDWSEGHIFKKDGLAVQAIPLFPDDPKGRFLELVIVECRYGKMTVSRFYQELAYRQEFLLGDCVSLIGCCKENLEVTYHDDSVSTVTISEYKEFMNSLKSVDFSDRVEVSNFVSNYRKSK
Numbers stand for hits.

How did CN(C)c1ccc(N2CC(C)(C)C2=O)cc1 do in these assays?
Rce1 inhib: inactive; Efflux pump mplx: inactive; ALR H2O2 inh: 99.1; HDAC3 inh: inactive; GRK2 inh: inactive; Rtt109 HAT inh: inactive

How did COc1cc(/C=N\N=C2/SC(CC(=O)O)C(=O)N2c2ccc(O)cc2)ccc1O (stereo not drawn) do in these assays?
Efflux pump mplx: inactive; ALR H2O2 inh: 99; HDAC3 inh: inactive; GRK2 inh: inactive; Rtt109 HAT inh: inactive

How did C#CCOc1ccccc1C(N)=O do in these assays?
Rce1 inhib: inactive; Efflux pump mplx: inactive; ALR H2O2 inh: inactive; HDAC3 inh: inactive; GRK2 inh: inactive

What do the screens show for `Cc1ccc2[nH]cc(CCNC(=O)c3cccs3)c2c1`?
Rce1 inhib: inactive; Efflux pump mplx: inactive; ALR H2O2 inh: 97; HDAC3 inh: inactive; GRK2 inh: inactive; Rtt109 HAT inh: inactive

Results for Cn1c(-c2cccc([N+](=O)[O-])c2)cnc1NCc1cccc(F)c1 ?
Rce1 inhib: inactive; Efflux pump mplx: inactive; ALR H2O2 inh: 98.6; HDAC3 inh: inactive; GRK2 inh: inactive; Rtt109 HAT inh: inactive

Results for CCOC(=O)c1c(C2COc3ccccc3O2)csc1NC(=O)c1ccccc1 (stereo not drawn) ?
Rce1 inhib: active; Efflux pump mplx: inactive; ALR H2O2 inh: inactive; HDAC3 inh: inactive; GRK2 inh: inactive; Rtt109 HAT inh: inactive

What do the screens show for `CCCCN(CCCNC(=O)C1CCN(S(=O)(=O)N2CCOCC2)CC1)c1ccccc1`?
Rce1 inhib: inactive; Efflux pump mplx: inactive; ALR H2O2 inh: 99; HDAC3 inh: inactive; GRK2 inh: inactive; Rtt109 HAT inh: inactive

Results for O=C1CCN(Cc2ccccc2)C(=S)N1 ?
Rtt109 HAT inh: inactive

What do the screens show for `Cc1c(C(=O)N(Cc2ccc(F)cc2)C2CCS(=O)(=O)C2)oc2ccccc12` (stereo not drawn)?
Rce1 inhib: inactive; Efflux pump mplx: inactive; ALR H2O2 inh: inactive; HDAC3 inh: inactive; GRK2 inh: inactive; Rtt109 HAT inh: inactive

Results for Cc1cc(NS(=O)(=O)c2ccc(NC(=O)Nc3cccc(Cl)c3)cc2)no1 ?
Rce1 inhib: inactive; Efflux pump mplx: inactive; ALR H2O2 inh: 97.8; HDAC3 inh: inactive; GRK2 inh: inactive; Rtt109 HAT inh: inactive

How did COc1ccc(S(=O)(=O)CCC(=O)NCc2ccc(C)o2)cc1 do in these assays?
Rce1 inhib: inactive; Efflux pump mplx: inactive; ALR H2O2 inh: 86; HDAC3 inh: inactive; GRK2 inh: inactive; Rtt109 HAT inh: inactive

Results for O=C(CCN1C(=O)/C(=C/c2ccc(Cl)cc2)SC1=S)NCCCn1ccnc1 ?
Rce1 inhib: inactive; Efflux pump mplx: inactive; ALR H2O2 inh: inactive; HDAC3 inh: inactive; GRK2 inh: inactive; Rtt109 HAT inh: inactive

How did CS(=O)(=O)c1ccc(N)c(SSc2cc(S(C)(=O)=O)ccc2N)c1 do in these assays?
Rce1 inhib: inactive; Efflux pump mplx: inactive; ALR H2O2 inh: 99; HDAC3 inh: inactive; GRK2 inh: inactive; Rtt109 HAT inh: 182

What do the screens show for `C[C@H](CO)N1C[C@H](C)[C@@H](CN(C)C(=O)NC2CCCCC2)Oc2ccc(NC(=O)C3CC3)cc2C1=O`?
Rtt109 HAT inh: inactive

What do the screens show for `O=C(c1ccccc1)c1c(-c2ccccc2)[nH]n(-c2ccccc2)c(=O)c1=O`?
Rce1 inhib: inactive; Efflux pump mplx: inactive; ALR H2O2 inh: inactive; HDAC3 inh: inactive; GRK2 inh: inactive; Rtt109 HAT inh: inactive

How did CC(C)(C)NC(=O)CN(C(=O)c1csnn1)c1cccc2c1CCCC2 do in these assays?
Rce1 inhib: inactive; Efflux pump mplx: inactive; ALR H2O2 inh: inactive; HDAC3 inh: inactive; GRK2 inh: inactive; Rtt109 HAT inh: inactive

Results for Cc1ccc(-n2c(N)c(C(=O)N3CCCCC3)sc2=S)cc1 ?
Rce1 inhib: inactive; Efflux pump mplx: inactive; ALR H2O2 inh: inactive; HDAC3 inh: inactive; GRK2 inh: inactive; Rtt109 HAT inh: inactive

How did Cc1occc1-c1nnc(SCC(=O)c2cc3ccccc3oc2=O)o1 do in these assays?
Rce1 inhib: inactive; Efflux pump mplx: inactive; ALR H2O2 inh: 98; HDAC3 inh: inactive; GRK2 inh: inactive; Rtt109 HAT inh: inactive

Results for CCC(Sc1ncnc2c1nnn2-c1ccc(F)cc1)C(=O)OC (stereo not drawn) ?
Rce1 inhib: inactive; Efflux pump mplx: inactive; ALR H2O2 inh: 96.3; HDAC3 inh: inactive; GRK2 inh: inactive; Rtt109 HAT inh: inactive

What do the screens show for `Cn1c(Nc2ccc(F)cc2)nc2ccccc21`?
Rce1 inhib: inactive; Efflux pump mplx: inactive; ALR H2O2 inh: inactive; HDAC3 inh: inactive; GRK2 inh: inactive; Rtt109 HAT inh: inactive

Results for C[C@H](CO)N1C[C@H](C)[C@@H](CN(C)CC2CCCCC2)Oc2c(NC(=O)Cc3ccccc3)cccc2C1=O ?
Efflux pump mplx: inactive; GRK2 inh: inactive; Rtt109 HAT inh: inactive

Results for C[C@]12CCC(=O)C[C@@H]1CC[C@@H]1[C@@H]2CC[C@]2(C)[C@@H](C(=O)COC(=O)CCC(=O)O)CC[C@@H]12 ?
Rce1 inhib: inactive; Efflux pump mplx: inactive; ALR H2O2 inh: inactive; HDAC3 inh: inactive; GRK2 inh: inactive; Rtt109 HAT inh: inactive

How did CCNC(=O)c1cc2c(=O)n3cccc(C)c3nc2n(CCc2ccccc2)c1=N do in these assays?
Rce1 inhib: inactive; Efflux pump mplx: inactive; ALR H2O2 inh: inactive; HDAC3 inh: inactive; GRK2 inh: inactive; Rtt109 HAT inh: inactive

How did CCSc1ccccc1C(=O)Nc1ccc([N+](=O)[O-])cc1OC do in these assays?
Rce1 inhib: inactive; Efflux pump mplx: inactive; HDAC3 inh: inactive; GRK2 inh: inactive; Rtt109 HAT inh: 55

Results for Cc1ccc(NC(=O)CSc2nc(O)c(Cc3ccccc3)c(=O)n2-c2ccccc2)cc1 ?
Rce1 inhib: inactive; Efflux pump mplx: inactive; ALR H2O2 inh: 99; HDAC3 inh: inactive; GRK2 inh: inactive; Rtt109 HAT inh: inactive

Results for CCCn1cnnc1CNC(=O)C1CCC(=O)N(CCc2cccc(F)c2)C1 (stereo not drawn) ?
Rce1 inhib: inactive; Efflux pump mplx: inactive; ALR H2O2 inh: inactive; HDAC3 inh: inactive; GRK2 inh: inactive; Rtt109 HAT inh: inactive

How did FC(F)(F)c1cccc(N2CCC(N=CN3CCCCCC3)=N2)c1 do in these assays?
Rce1 inhib: inactive; Efflux pump mplx: inactive; ALR H2O2 inh: inactive; HDAC3 inh: inactive; GRK2 inh: inactive; Rtt109 HAT inh: inactive

What do the screens show for `Nc1ccc(C(=O)Nc2nc3ccccc3s2)cc1`?
Rce1 inhib: inactive; Efflux pump mplx: inactive; ALR H2O2 inh: 94; HDAC3 inh: inactive; GRK2 inh: inactive; Rtt109 HAT inh: inactive

What do the screens show for `NC(=O)N/N=C/c1sc(N2CCCCC2)nc1-c1cccs1`?
Rce1 inhib: inactive; Efflux pump mplx: inactive; ALR H2O2 inh: 97; HDAC3 inh: inactive; GRK2 inh: inactive; Rtt109 HAT inh: inactive

What do the screens show for `Cc1cccc(-n2c(O)c(C=Nc3ccc(O)cc3)c3ccccc3c2=O)n1`?
Rce1 inhib: inactive; Efflux pump mplx: inactive; ALR H2O2 inh: 99; HDAC3 inh: inactive; GRK2 inh: inactive; Rtt109 HAT inh: inactive

What do the screens show for `O=C(Cn1nnc2ccccc2c1=O)NCC1CCC(C(=O)O)CC1` (stereo not drawn)?
Rce1 inhib: inactive; Efflux pump mplx: inactive; GRK2 inh: inactive; Rtt109 HAT inh: inactive

How did COc1ccc(S(=O)(=O)N2CCOC2CNC(=O)C(=O)NCCc2ccccc2OC)cc1 (stereo not drawn) do in these assays?
Rce1 inhib: inactive; Efflux pump mplx: inactive; HDAC3 inh: inactive; GRK2 inh: inactive; Rtt109 HAT inh: inactive

What do the screens show for `COc1cccc(N2CCN(Cc3ccco3)CC2)c1`?
Rce1 inhib: inactive; Efflux pump mplx: inactive; ALR H2O2 inh: 86.8; HDAC3 inh: inactive; GRK2 inh: inactive; Rtt109 HAT inh: inactive
